# Only some compounds are listed: those with a hit (about 2.4% of all), similar ones and a draw of the others.
# ANO1 activ: activators or potentiators of mouse TMEM16A chloride channel. HEK293 TMEM16A/YFP-H148Q/I152L, iodide quench fluorescence; active compounds read low. B-score at 10 µM. 340,000 compounds, 0.3% hits. AID 623877;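 active = fluorescence-ratio B-score plate-corrected deviation score at least 3 library SD below zero, with starting fluorescence score within 5 deviations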;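 note: channel opened by trigger with iodide after compound preincubation; score built on the fluorescence ratio of max minus min over baseline; more negative score means more quench and so TMEM16A activation or potentiation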
# Target sequence (Q8BHY3 whole entry, looked up): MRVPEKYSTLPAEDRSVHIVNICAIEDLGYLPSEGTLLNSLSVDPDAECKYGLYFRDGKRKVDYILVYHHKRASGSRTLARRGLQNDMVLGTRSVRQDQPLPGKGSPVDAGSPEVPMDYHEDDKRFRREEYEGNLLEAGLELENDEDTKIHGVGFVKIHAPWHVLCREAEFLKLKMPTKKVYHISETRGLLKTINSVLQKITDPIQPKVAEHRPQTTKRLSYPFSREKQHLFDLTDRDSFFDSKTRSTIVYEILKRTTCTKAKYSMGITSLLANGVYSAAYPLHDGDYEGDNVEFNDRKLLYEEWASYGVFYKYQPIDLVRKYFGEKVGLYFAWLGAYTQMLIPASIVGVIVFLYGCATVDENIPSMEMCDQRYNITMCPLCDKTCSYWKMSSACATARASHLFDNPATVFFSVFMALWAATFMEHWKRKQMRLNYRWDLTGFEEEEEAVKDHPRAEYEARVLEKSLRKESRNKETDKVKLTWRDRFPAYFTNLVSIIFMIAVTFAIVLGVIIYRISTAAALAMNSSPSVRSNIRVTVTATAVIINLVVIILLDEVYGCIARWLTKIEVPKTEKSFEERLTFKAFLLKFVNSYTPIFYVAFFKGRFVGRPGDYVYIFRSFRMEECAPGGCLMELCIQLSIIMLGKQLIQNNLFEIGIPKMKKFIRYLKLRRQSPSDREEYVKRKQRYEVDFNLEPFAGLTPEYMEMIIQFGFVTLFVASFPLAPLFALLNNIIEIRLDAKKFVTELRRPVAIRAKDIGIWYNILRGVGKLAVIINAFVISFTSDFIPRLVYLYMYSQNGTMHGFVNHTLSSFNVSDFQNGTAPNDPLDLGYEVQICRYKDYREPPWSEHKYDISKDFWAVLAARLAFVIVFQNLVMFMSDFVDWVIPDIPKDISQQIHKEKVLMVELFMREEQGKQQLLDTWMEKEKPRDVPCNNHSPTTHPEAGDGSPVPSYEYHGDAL
# CHT inh: human CHT choline transport inhibition. Q9GZV3. CHT-expressing cells, membrane potential dye, choline response; active compounds read low. B-score at 10 µM. 310,000 compounds, 0.86% hits. AID 488975;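 active = B-score over 3 SD under the library average, and starting fluorescence ratio not unusually high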;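 note: choline stimulus applied at its EC90 after an EC20 pre-addition; B-score computed on integrated fluorescence ratio after choline addition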
# CHT allo act: allosterically activates the human high affinity choline transporter; 310,000 compounds, 0.49% hits; AID 488977; B-score at 10 µM; CHT-expressing cells, membrane potential dye, choline EC20; active compounds read high; LV-AA mutant CHT in HEK293 cells; Q9GZV3;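 active = initial fluorescence not abnormally high and integrated response B-score, plate-corrected, over 3 SD above library mean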
# ANO1 block: inhibitors of mouse TMEM16A calcium-activated chloride channel; HEK293 TMEM16A/YFP iodide influx fluorescence, ionomycin; normalized B-score (activity score, 25-100; higher = stronger inhibition) at 10 µM; 310,000 compounds, 1.2% hits; AID 588511;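 active = ratio plate-corrected score three or more library SD toward inhibition, starting fluorescence score within five deviations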;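 note: score derived from kinetic fluorescence span divided by baseline fluorescence per well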
# CHT block conf: human CHT inhibition, confirmatory screen. 2,400 compounds, 70% hits. CHT-expressing cells, choline membrane potential dye; LV-to-AA substituted CHT, HEK293 cells. CHT activity remaining % of control (active compounds read low), % at 10 µM. shares compounds with CHT inh;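 active = choline transporter activity left, mean of duplicates at 10 µM, below buffer-only control mean minus 3 SD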;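 note: depolarization triggered by choline at its EC90 following an EC20 pre-addition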
# HEK293 CHT ctr: CHT inhibitor counter-screen hit in parental HEK293 cells | shares compounds with CHT inh | membrane potential dye, choline response; active = decrease or increase beyond buffer ±3SD | membrane potential ratio readout (active if shifted either direction beyond buffer ±3SD; no single direction) at 10 µM | 2,400 compounds, 4% hits | AID 493222;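 note: parental cells lack the transporter so any hit is non-specific; ratio is peak minus trough fluorescence over baseline after EC90 choline challenge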
# A number is an active result; i = inactive; nt = not tested or not shown.
SMILES,ANO1 activ,CHT inh,CHT allo act,ANO1 block,CHT block conf,HEK293 CHT ctr
CCNC(=S)NNC(=O)c1cc(-c2cccc(C)c2)nc2ccccc12,i,i,i,i,nt,nt
COc1cccc(N=Nc2c(N)[nH]n3c(=O)cc(-c4ccccc4)nc23)c1,i,i,i,i,nt,nt
Cc1ccccc1Nc1nc(N)nc(COC(=O)C(NC(=O)c2ccco2)C(C)C)n1 (stereo not given),i,-6.2,i,i,i,i
O=C(Nc1ccccc1N1CCOCC1)c1cccc(NS(=O)(=O)c2ccc(F)c(F)c2)c1,i,-5.51,i,i,i,i
CN1CCCC1CCNc1ccc2oc3ccccc3c(=O)c2c1 (stereo not given),nt,i,i,i,nt,nt
COc1ccc(CCNCC(C)c2ccccc2)cc1 (stereo not given),i,i,i,i,nt,nt
Cc1ccc(C(C)C)c(OCCCCN2CCNCC2)c1,i,i,i,i,nt,nt
Fc1ccccc1-c1csc(=Nc2cccnc2)n1CCCn1ccnc1,i,-6.84,i,i,47.6%,i
COc1cccc(S(=O)(=O)NCC(=O)N2CCCCCC2)c1,i,i,i,i,nt,nt
CSc1ccccc1NC(=O)Nc1cccc2ccccc12,i,i,i,i,nt,nt
COc1ccc(C(=O)c2c3ccc(C(F)(F)F)cc3[n+]([O-])n2CCCC(N)=O)cc1,i,i,i,i,nt,nt
CC(=O)n1cc([C@@H]2C=C(C(=O)N3CCOCC3)O[C@H](OCc3ccc(CO)cc3)C2)c2ccccc21,i,i,i,i,nt,nt
Cc1c(C#N)c(NC(=O)CCl)n(Cc2cccs2)c1C,i,-6.1,i,i,i,i
CC(C)N1CCN(Cc2cccn2-c2cccnc2)CC1CCO (stereo not given),i,i,i,i,nt,nt
CC1=NOC(=O)/C1=C/c1ccc(O)c(Cl)c1,i,-8.62,i,i,26.8%,i
CCc1cc(-c2nc(N)ncc2-c2csc(C)n2)c(O)cc1OC,i,-7.79,i,i,i,i
CNC[C@@H](Cc1ccccc1)NC[C@@H](CC1CCCCC1)NCCCc1ccccc1,i,i,i,i,nt,nt
CCOc1cc(/C=C2\SC(=S)N(NS(=O)(=O)c3ccccc3)C2=O)ccc1O,i,i,i,i,nt,nt
COc1ccc(C)cc1Nc1nc(N)c2ccccc2n1,i,-13,i,i,41%,i
COc1ccc(-c2cn(Cc3ccc(C(N)=O)cc3)c(CCN)n2)cc1,i,-8.1,i,i,i,i
C=CCN(CC=C)S(=O)(=O)c1ccc2nc(NC(=O)C3CCCO3)sc2c1 (stereo not given),i,-5,i,i,58%,i
Cc1csc(NC(=O)c2ccccc2O)n1,i,i,i,i,nt,nt
CCN(C(=O)c1cc2c(=O)n3ccccc3nc2n1CCCOC)C1CCCCC1,i,-4.99,i,i,44.8%,i
COc1cc2c(cc1OC)C(c1ccc(-c3ccc(Cl)c(Cl)c3)o1)=NCC2,i,i,i,i,nt,nt
COc1ccccc1N1CCN(C(=O)c2oc3ccc(Br)cc3c2C)CC1,i,i,i,i,nt,nt
SMILES,ANO1 activ,CHT inh,CHT allo act,ANO1 block,CHT block conf,HEK293 CHT ctr
COc1ccc(-c2nc(NC3=NCCCCC3)sc2C)cc1,i,i,i,i,nt,nt
COc1ccc(NC(=O)CCN2C(=O)c3cccc([N+](=O)[O-])c3C2=O)cc1,i,-10.6,i,i,i,i
NC(=O)c1cc(NC(=O)CCc2nc3ccccc3s2)cc(C(N)=O)c1,i,i,i,i,nt,nt
CCc1cc(=O)oc2cc(C)cc(OCC(=O)NCCCn3ccnc3)c12,i,i,i,i,nt,nt
O=c1c2c(C(F)(F)F)cc(C(F)(F)F)nc2[nH]n1-c1ccccc1,i,-6.11,i,i,46.1%,i
Cc1ccc(-c2csc(NC(=O)c3ccccc3Cl)c2C(=O)O)cc1,i,-5.85,i,i,66.1%,i
CC(C)[C@H](NS(=O)(=O)/C=C/c1ccccc1)C(=O)OCC(=O)NC(N)=O,i,i,i,i,nt,nt
CSc1nc2ccsc2c(=O)n1-c1ccccc1,i,i,i,i,nt,nt
COc1ccc(OC)c(NC(=O)CCN2CCN(c3ccccc3F)CC2)c1,i,i,i,i,nt,nt
O=C(O)C(Cc1cc(Cl)ccc1Cl)Sc1nc2ccccc2[nH]1 (stereo not given),i,i,i,i,nt,nt
CC(=O)c1ccc(S(=O)(=O)N(C)C(C)CCc2ccco2)cc1 (stereo not given),i,-5.6,i,i,71%,i
CCOc1nc(-c2ccccc2O)nc2ccccc12,i,i,i,i,nt,nt
CCN(CC)C(=O)N1CCc2ccccc21,i,i,i,i,nt,nt
CSCCC(NC(=O)c1ccco1)C(=O)OCc1cc([N+](=O)[O-])cc2c1OCOC2 (stereo not given),i,i,i,i,nt,nt
CCCCCn1c(=O)c(F)cn(Cc2ccc(OC)c([N+](=O)[O-])c2)c1=O,i,-7.6,i,i,54%,i
O=C(O)c1cnn(-c2nc(-c3cccc([N+](=O)[O-])c3)cs2)c1C(F)(F)F,i,-6,i,i,66%,i
CC(=O)Oc1ccc(OC(C)=O)c(SCCCCCN2CCOCC2)c1,i,i,i,i,nt,nt
COc1cccc(-c2cccc(NC(=O)C3CCN(Cc4ccon4)CC3)c2)c1,i,i,i,i,nt,nt
Cc1nc(-c2ccc(S(=O)(=O)N3CCCN(CCc4ccccc4)CC3)s2)cs1,i,-5.36,i,i,i,i
N#C/C(=N\Nc1cccc([N+](=O)[O-])c1)C(=O)c1ccc(Br)cc1,i,-10,i,25,63.4%,i
COc1cc(OC)c2c(-c3ccccc3)cc(=O)oc2c1C(CCN1CCCC1)c1ccc2c(c1)OCO2 (stereo not given),i,-6.5,i,i,50%,i
CC(C)n1c(O)c(N=NC(=O)Cc2csc(N3CCOCC3)n2)c2ccccc21,i,-9.38,i,i,24.3%,i
CC(Sc1nc2ccccc2s1)C(=O)Nc1nnc(C(C)C)s1 (stereo not given),i,-5.3,i,i,i,i
Cc1cccc([N+](=O)[O-])c1NC(=O)COC(=O)c1nc2nccc(C)n2n1,i,nt,nt,nt,nt,nt
CN1CCN(CCNC(=O)c2ccc3nc(-c4ccc(F)cc4)c(-c4ccc(F)cc4)nc3c2)CC1,i,-12,i,i,8.4%,i
CC(NC(=O)c1cc2c(=O)n(C)c3ccccc3c2n1C)c1ccc2c(c1)OCCO2 (stereo not given),i,i,i,i,nt,nt
Cn1c(CCNC(=O)c2cccs2)n[nH]c1=S,i,-6.81,i,i,i,i
CCOC(=O)c1c(NC(=O)CCN2C(=O)c3cccc([N+](=O)[O-])c3C2=O)sc(C(=O)OC(C)C)c1C,i,-7.49,i,i,70.5%,i
O=C(CN1CCN(S(=O)(=O)c2ccc(Br)s2)CC1)N1CCCCC1,i,nt,nt,nt,nt,nt
